HP1b binding inh – blocks HP1-beta chromodomain binding to methylated histone tails. Potency, µM (series often up to 114 µM), inactives show at the top dose activity change, negative = inhibition, most hits filed as inhibitors. AlphaScreen HP1-beta / biotin-H3K9me3 peptide binding. 390,000 compounds, 0.56% hits; further: potency means the concentration at half of the fitted maximal effect; nearly all actives have a fitted effect of over 70% in size
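AlphaScreen: HP1-beta (50 nM) preformed 30 min with biotin-H3(1-18)K9me3 peptide (50 nM) in PBS pH 7.4, 0.01% Tween-20. Compound added for 30 min at RT, then streptavidin donor/nickel chelate acceptor beads (10 ug/mL) for 30 min.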
G9a block – blocks human histone lysine methyltransferase G9a; AID 504332; 350,000 compounds, 8.8% hits; G9a H3K9 monomethylation, AlphaScreen, 2 h; Potency, µM (highest dose often 102 µM), for inactives: at the top dose activity, negative = inhibition, most hits filed as inhibitors; Q96KQ7; further: potency means the concentration at half of the fitted maximal effect; on the % scale 0 is the no-effect control and ±100 the full control effect; nearly all actives have a fitted effect of over 75% in size
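Signal arises when biotinylated H3K9 peptide, once monomethylated, bridges streptavidin donor and antibody-captured acceptor beads. Enzyme at 20 nM was preincubated 15 min with test compounds; peptide 500 nM and SAM 20 uM then reacted for 2 h.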
CtBP-E1A inh – inhibitors of CtBP/E1A interaction; AlphaScreen GST-E1A/His-CtBP binding, 1536-well; stronger effect = lower value; activity change, % (no concentration beside the values); 340,000 compounds, 0.49% hits; AID 651724; in the data active means activity change below about -65%; inconclusive means mostly about -30% to -63%; further: on the % scale 0 is the no-effect control and ±100 the full control effect
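Protein mix (5X: 125 nM each GST-E1A, His-CtBP) was incubated with pinned compound 2 h at 37 deg C in dark, in 50 mM Tris pH 8.0 buffer with 300 mM NaCl. Glutathione donor and nickel acceptor beads followed; AlphaScreen signal read after 1 h.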
JMJD2A Tudor inh – blocks the human JMJD2A Tudor domain. O75164. AlphaScreen JMJD2A-Tudor / H3K4me3 peptide binding. Potency, µM (top dose mostly 114 µM), inactives show at the top dose activity change, negative = inhibition, usual class: inhibitors. 390,000 compounds, 4.4% hits. AID 504339; further: potency means the concentration at half of the fitted maximal effect; on the % scale 0 is the no-effect control and ±100 the full control effect; nearly all actives have a fitted effect of over 50% in size
BAZ2B inh – blocks human BAZ2B | Potency, µM (series often up to 114 µM), for inactives: top-dose activity change, negative = inhibition, usual class: inhibitors | AlphaScreen BAZ2B-H3K14Ac peptide displacement | 360,000 compounds, 4.4% hits | Q9UIF8 | AID 504333; further: potency means the concentration at half of the fitted maximal effect; on the % scale 0 is the no-effect control and ±100 the full control effect; nearly all actives have a fitted effect of over 60% in size
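AlphaScreen displacement: compounds (up to 110uM) incubated 30 min at room temperature with a preformed 50 nM BAZ2B/50 nM biotinylated H3K14Ac peptide complex in PBS pH 7.4 with Tween-20. Donor and acceptor beads at 10 ug/mL final added, 20 min light-protected before reading.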
Six1-Eya2 blk – Six1/Eya2 interaction inhibition. Q15475+O00167. AlphaScreen GST-Six1/His-Eya2 binding, biochemical; stronger effect = lower value. activity change, % (concentration not given with the values). 360,000 compounds, 0.56% hits; in the data active means activity change below about -65%; inconclusive means mostly about -30% to -63%; further: on the % scale 0 is the no-effect control and ±100 the full control effect
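Six1/Eya2 binding was read as AlphaScreen signal after compounds were pinned into GST-Six1 plus His-tagged Eya2 (5X stock 250/500 nM) in pH 8.0 Tris/NaCl/TCEP buffer, beads added, then incubated 1 h, 37 C, dark.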
Numbers without * were called inactive; ? = inconclusive; nt = no result given; ! = not active in a repeat; [ ] = another dose, or the depositor's remark. This is a sample that favours compounds with a hit; in the whole collection about 10% have one here. Unless noted, the call rests on the fitted dose curve; in most records, active means well fitted inhibition curve with a large enough effect; inconclusive means small, poorly fitted or top-dose-only effect; inactive means no such curve, though single readings can be large or run the other way.

SMILES | HP1b binding inh | G9a block | CtBP-E1A inh | JMJD2A Tudor inh | BAZ2B inh | Six1-Eya2 blk
Cc1ccccc1NC(=O)CN1C(=O)S/C(=C\c2cccn2-c2cccc(C(=O)O)c2)C1=O | ? | ? | 7 | 79µM* | 56µM* | -11
COCCn1c(SCc2ccccc2)nc2c1c(=O)[nH]c(=O)n2C | -4% | 25%[2.33 µM] | 0 | -23% | 8% | -10
CCOc1ccc(Nc2nc3ccccc3n3c(CC)nnc23)cc1 | 16% | -29%[59 µM] | nt | -5% | -26% | nt
O=C(CN1C(=O)S/C(=C\c2cc(Cl)c(O)c(Cl)c2)C1=O)Nc1ccccc1 | -16% | nt | 50 | ? | 45µM* | -7
COc1ccccc1CNC(=O)c1cc2c(=O)n(Cc3cccs3)ccc2nc1C | 52% | 16%[59 µM] | nt | -15% | -2% | nt
C=CCn1c(=O)c2ccccc2n2c(SCC(=O)N(C)C)nnc12 | 38% | 0% | -10 | -3% | -16% | 2
O=[N+]([O-])c1cc(S(=O)(=O)NC2=NCCCCC2)ccc1NCC1CCCCC1 | -14% | 45µM* | -21 | 45µM* | nt | -26
O=C(OCC#CCSc1nnc(-c2cccc3ccccc23)o1)c1ccco1 | 54% | 21%[0.501 µM] | 19 | 7% | 79µM*! | 11
CC(C)(C)C(=O)/C(=C/c1ccncc1)n1cncn1 | 17% | nt | -4 | -21% | -4% | 0
CC(C)OC(=O)CNc1n[nH]c(=S)[nH]c1=O | 6% | 25µM* | -8 | 79µM* | -21% | 13
CCN(CC)c1ccc(CN(C(=O)c2ccco2)C2CCS(=O)(=O)C2)cc1 (stereo unspecified) | 4% | 45µM* | 6 | -35% | -36% | -4
CC(=O)C1=C(O)C(=O)N(c2ccc(S(N)(=O)=O)cc2)C1c1cccc([N+](=O)[O-])c1 (stereo unspecified) | 20% | 50µM* | -5 | -16%[11.4 µM] | -26% | 7
O=[N+]([O-])c1ccccc1-c1cc(-c2ccccc2O)n[nH]1 | -4% | -2%[59 µM] | -12 | -32%[57.1 µM] | ? | -6
CCOC(=O)CN1CC23C=CC(O2)C(C(=O)NCc2ccc(C)cc2)C3C1=O (stereo unspecified) | 33% | 35µM* | 2 | 2% | -18% | 2
COc1ccc(N2CCN(C(=O)c3oc4ccccc4c3NC(=O)CCc3cc(OC)no3)CC2)cc1 | -21% | 35µM* | -24 | 45µM* | ? | -20
Cc1ccc(OCC(=O)NNC(=S)NC(=O)C(C)(C)C)c(Br)c1 | -5% | 25µM* | -1 | ? | -3% | -3
COc1cc(/C=C2\SC(=O)N(CC(=O)Nc3ccc(C)cc3)C2=O)cc(Cl)c1OCC(=O)O | 14µM* | ? | -15 | 11µM* | 14µM* | ?
COC(=O)c1ccc(C)c(NC(=O)CCc2ccc(OC)c(OC)c2)c1 | 17% | 50µM* | -4 | -21% | -5% | 4
O=C(CCC(=O)c1ccccc1)Nc1ccc(F)c(Cl)c1 | 10% | -2%[59 µM] | nt | 6% | 7% | nt
COc1ncnc2c1ncn2CCCN1CCN(c2ncccn2)CC1 | nt | nt | 0 | nt | nt | 9
O=C(O)c1ccc(Nc2nc(-c3cccnc3)cs2)cc1O | 26% | -8% | nt | -13% | -33% | 6
N#Cc1ccccc1S(=O)(=O)N1CCN(CC(O)COc2ccccc2F)CC1 (stereo unspecified) | ? | 2.2µM* | 7 | 3.2µM* | 28µM* | 3
COc1cc([N+](=O)[O-])ccc1NC(=S)Nc1cccc(C(=O)O)c1 | -9% | 10µM* | 6 | -15% | -27% | 4
Cc1occc1-c1nnc(SCc2nnc(-c3ccc(Cl)cc3)o2)n1C | ? | 79µM* | -2 | -35%[11.4 µM] | -21% | -4
O=C(/C=C/c1ccccc1)C1=C(O)C(=O)N(CCO)C1c1cccc([N+](=O)[O-])c1 (stereo unspecified) | 24% | ? | 1 | -7% | -25% | 1
CCN(CC)CCNC(=O)C(=O)Nc1c2c(nn1-c1ccc(F)cc1)CSC2 | 29% | -37%[59 µM] | nt | -9% | -5% | nt
C#CCOCCOCCOCCNc1nc(N2CCN(C(=O)[C@H]([C@@H](C)CC)n3cc([C@@H](N)CO)nn3)CC2)nc(N2CCN(C(=O)[C@H](CCCCN)n3cc([C@@H](N)CO)nn3)CC2)n1 | 61% | nt | -9 | 56µM* | nt | 1
CC(C)(C)C(=O)CN1CCN(C2c3ccccc3-c3ccccc32)CC1 | 23% | 50µM* | -3 | -7% | -5% | -1
